Records with an inconclusive call do not appear. Active and inactive are the calls of the source. Calls follow the shape of the dose curve; as a rule, active = well fitted cell-killing curve with a large enough effect; inconclusive = small, poorly fitted or top-dose-only effect; inactive = flat fitted curve, though single readings scatter.
Assay: Cell Viability - LYMP2-014 (AID 983);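 also: cells exposed to compound for 24 h at 37 °C; plate controls were DMSO only for no effect and 92 µM tetraoctylammonium bromide for full effect; nearly all actives have a fitted effect of over 50% in size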
Details: LYMP2-014 lymphoblastoid cells, viability qHTS; series mostly up to 92.2 µM; activity change, negative = cytotoxicity: at the top concentration
How it was run: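 Cells are plated at 2500/well and left 5 hr at 37 C. Compounds are added across a concentration range and incubated 24 hr at 37 C in complete medium. CellTiter-Glo is added, and luminescence is read after 30 min at room temperature.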

SMILES | Potency | activity change, negative = cytotoxicity
O=C(O)COc1ccc(Cl)cc1Cl | inactive | 
O=S1OCC2C(CO1)C1(Cl)C(Cl)=C(Cl)C2(Cl)C1(Cl)Cl (configuration not stated) |  | -27.9% (inactive)
c1ccc(N=Nc2ccccc2)cc1 |  | -2.34% (inactive)
CNC(=O)O/N=C/C(C)(C)SC |  | -13.6% (inactive)
CCNc1nc(Cl)nc(NC(C)C)n1 |  | -8.98% (inactive)
C=CCc1ccc(OC)cc1 |  | -0.42% (inactive)
ClC1=C(Cl)C2(Cl)C3C(Cl)C=CC3C1(Cl)C2(Cl)Cl (configuration not stated) |  | -24.4% (inactive)
ClC(Cl)=C(c1ccc(Cl)cc1)c1ccc(Cl)cc1 | inactive | 
C/C=C/c1ccc2c(c1)OCO2 |  | -1.64% (inactive)
C=CCc1ccc2c(c1)OCO2 |  | 0.906% (inactive)
COP(=S)(OC)Oc1ccc([N+](=O)[O-])cc1 |  | 6.55% (inactive)

Assay: Cell Viability - LYMP2-016 (AID 984);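 also: cells exposed to compound for 24 hours at 37 °C; nearly all actives have a fitted effect of over 55% in size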; also: potency is read from the fitted curve at half-maximal effect; as to activity change, negative = cytotoxicity: % is scaled to controls: 0 for no effect and ±100 for the full control effect
Details: LYMP2-016 lymphoblastoid cell viability, qHTS; series mostly up to 92.2 µM; activity change, negative = cytotoxicity: at the top concentration
How it was run: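 qHTS, 1536-well: 2500 LYMP2-016 cells/well, 5 hr 37 C, compound added, 24 hr 37 C, CellTiter-Glo 30 min RT, luminescence. Tetraoctylammonium bromide positive control. AC50 via Hill fit.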

SMILES | Potency | activity change, negative = cytotoxicity
O=C(O)COc1ccc(Cl)cc1Cl | inactive | 
c1ccc(N=Nc2ccccc2)cc1 |  | -14% (inactive)
CNC(=O)O/N=C/C(C)(C)SC |  | -21.6% (inactive)
CCNc1nc(Cl)nc(NC(C)C)n1 |  | 8.47% (inactive)
C=CCc1ccc(OC)cc1 |  | -5.35% (inactive)
ClC1=C(Cl)C2(Cl)C3C(Cl)C=CC3C1(Cl)C2(Cl)Cl (configuration not stated) |  | -22% (inactive)
ClC1=C(Cl)C2(Cl)C3C4CC(C5OC45)C3C1(Cl)C2(Cl)Cl (configuration not stated) | 50.1 µM (active) | 
ClC(Cl)=C(c1ccc(Cl)cc1)c1ccc(Cl)cc1 | inactive | 
C/C=C/c1ccc2c(c1)OCO2 |  | -1.03% (inactive)
C=CCc1ccc2c(c1)OCO2 |  | -12.2% (inactive)
COP(=S)(OC)Oc1ccc([N+](=O)[O-])cc1 |  | -14.9% (inactive)

Assay: Cell Viability - LYMP2-018 (AID 985);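 also: compound exposure lasted 24 hr at 37 °C; nearly all actives have a fitted effect of over 50% in size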; also: potency is read from the fitted curve at half-maximal effect;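 as to activity change, negative = cytotoxicity: plate controls were DMSO only for no effect and tetraoctylammonium bromide at 92 µM for full effect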
Details: LYMP2-018 lymphoblastoid cells, viability (qHTS); series mostly up to 92.2 µM; activity change, negative = cytotoxicity: at the top concentration
How it was run: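 Seed 2500 lymphoblastoid cells per well, incubate 5 hr at 37 C, add compound and incubate 24 hr at 37 C, add CellTiter-Glo, wait 30 min at room temperature, then read luminescence.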

SMILES | Potency | activity change, negative = cytotoxicity
O=C(O)COc1ccc(Cl)cc1Cl | inactive | 
c1ccc(N=Nc2ccccc2)cc1 |  | -21.4% (inactive)
CNC(=O)O/N=C/C(C)(C)SC |  | -13.7% (inactive)
CCNc1nc(Cl)nc(NC(C)C)n1 |  | -13.1% (inactive)
ClC1=C(Cl)C2(Cl)C3C4CC(C5OC45)C3C1(Cl)C2(Cl)Cl (configuration not stated) | 39.8 µM (active) | 
ClC(Cl)=C(c1ccc(Cl)cc1)c1ccc(Cl)cc1 | inactive | 
CCc1cccc(CC)c1N(COC)C(=O)CCl | 39.8 µM (active) | 
C/C=C/c1ccc2c(c1)OCO2 |  | 3.03% (inactive)

Assay: Cell Viability - LYMP2-020 (AID 986);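 also: cells exposed to compound for 24 h at 37 °C; nearly all actives have a fitted effect of over 55% in size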; also: potency is read from the fitted curve at half-maximal effect;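 as to activity change, negative = viability loss: plate controls were DMSO only for no effect and tetraoctylammonium bromide at 92 µM for full effect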
Details: series mostly up to 92.2 µM; activity change, negative = viability loss: at the top concentration
How it was run: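 Seed 2500 cells per well and incubate 5 hr at 37 C. Add compounds at a concentration series and incubate 24 hr at 37 C. Add CellTiter-Glo, wait 30 min at RT, read luminescence, and fit a Hill curve for AC50.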

SMILES | Potency | activity change, negative = viability loss
O=C(O)COc1ccc(Cl)cc1Cl | inactive | 
ClC1=C(Cl)C2(Cl)C3C4C=CC(C4)C3C1(Cl)C2(Cl)Cl (configuration not stated) | 50.1 µM (active) | 
O=S1OCC2C(CO1)C1(Cl)C(Cl)=C(Cl)C2(Cl)C1(Cl)Cl (configuration not stated) |  | -16.3% (inactive)
c1ccc(N=Nc2ccccc2)cc1 |  | -20.6% (inactive)
CCNc1nc(Cl)nc(NC(C)C)n1 |  | -6.39% (inactive)
C=CCc1ccc(OC)cc1 |  | -6.56% (inactive)
ClC1=C(Cl)C2(Cl)C3C4CC(C5OC45)C3C1(Cl)C2(Cl)Cl (configuration not stated) | 31.6 µM (active) | 
ClC(Cl)=C(c1ccc(Cl)cc1)c1ccc(Cl)cc1 | inactive | 
CCc1cccc(CC)c1N(COC)C(=O)CCl | 50.1 µM (active) | 
C/C=C/c1ccc2c(c1)OCO2 |  | -11% (inactive)
C=CCc1ccc2c(c1)OCO2 |  | -3.19% (inactive)
COP(=S)(OC)Oc1ccc([N+](=O)[O-])cc1 |  | -0.636% (inactive)
